Shown are actives, neighbours in structure and some others; about 6.6% of the full set was active somewhere.
MPTP inh – inhibitors of mitochondrial permeability transition pore | isolated mouse mitochondria, Ca2+ swelling absorbance, 30 min | inhibition, % at 10 µM | 360,000 compounds, 1.4% hits;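 active means inhibition of 50% or more, scaled per plate between neutral and stimulator controls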;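 further: 0% = DMSO wells given calcium and 100% = 1 mM EGTA wells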
CSC inhib – blocks cancer stem cells | 300,000 compounds, 1.1% hits | inhibition, % at 7.5 µM | cancer stem cell-like cells viability, luminescence; in the data active means inhibition above about 75%; tested in HMLE shEcad cells
Gli-Sufu block – blocks Gli-Sufu signaling in a luciferase reporter. 340,000 compounds, 0.74% hits. inhibition, % at 5 µM. AID 588413. Sufu-KO-LIGHT fibroblasts, Gli luciferase reporter luminescence;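 active means inhibition above about 55%, limit read from the data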;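 further: 0% = DMSO-treated cells and 100% = wells with medium but no cells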
GRIN3A LBD mod – modulators (binders) of human NR3A ligand-binding domain | AID 1259313 | NR3A LBD differential scanning fluorimetry, Tm shift; 0% = protein alone, 100% = glycine-bound protein | 340,000 compounds, 2.5% hits | Tm shift relative to glycine control, % at 25 µM;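 active means melting temperature shift of at least 10% of the positive control shift, at one fixed dose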
Mdm2-MdmX inh – inhibitors of human Mdm2/MdmX interaction | O15151+Q00987 | inhibition, % at 8 µM | SaOS-2 split-luciferase Mdm2/MdmX complementation, luminescence | 330,000 compounds, 3% hits;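 active means inhibition of at least 50% at 8 µM in the primary screen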
Beta apoptosis – blocks beta cell apoptosis | AID 435005 | protection from apoptosis, % (test concentration not listed) | 300,000 compounds, 0.8% hits | INS-1E cytokine-induced death, ATP luminescence, 48 h; percent of positive-control rescue, neutral wells zero;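 active means Every replicate reaches about 75%, or at least half do and their mean reaches it too, limit read from the data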;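 further: 0% = cytokine-treated negative control wells and 100% = positive control rescue; higher means more ATP so stronger rescue from cytokine killing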
Numbers without * were called inactive; / = no result given.

SMILES	MPTP inh	CSC inhib	Gli-Sufu block	GRIN3A LBD mod	Mdm2-MdmX inh	Beta apoptosis
Nc1c(C(=O)NCc2ccco2)nnn1Cc1ccccc1	-0.4	-0.5	-29.7	-1.0	-7.2	-0.6
COc1ccc(C(=O)N2CCCC(Nc3ccc(F)cc3)C2)c(OC)c1 (stereo unspecified)	1.1	-11.2	-11.1	13.1*	26.0	/
O=C(NCC(c1cccnc1)N1CCN(c2ccccc2F)CC1)OCc1ccccc1 (stereo unspecified)	-2.4	20.0	3.7	11.7*	-10.2	3.7
O=C(NCc1ccc(F)cc1)c1ccc(S(=O)(=O)Nc2cccc(C(F)(F)F)c2)cc1	30.1	18.1	12.7	28.6*	25.9	9.9
CC1CN(C(=O)Nc2cccc(C(F)(F)F)c2)CC(C)O1 (stereo unspecified)	6.3	-5.6	3.0	-4.8	0.9	/
O=C(Nc1cccc(Cl)c1)OCCOC(=O)Nc1cccc(Cl)c1	9.6	/	5.8	28.7*	/	/
CCN1C(=NCCCCO)N[C@@H](c2cccc(F)c2)C(C(=O)OC)=C1C	0.4	6.0	16.5	0.0	7.9	-5.0
CC(C(=O)OCC(=O)Nc1cccc(S(=O)(=O)N2CCOCC2)c1)N1C(=O)c2ccccc2C1=O (stereo unspecified)	-2.0	7.1	5.0	-1.0	12.7	2.6
NC(=S)N/N=C/c1ccccc1O	1.4	7.7	-3.7	-10.6	5.2	91.5*
CC(C)c1nc(SCC(=O)Nc2ccc([N+](=O)[O-])cc2Br)n[nH]1	18.9	-5.2	4.9	10.7*	13.9	-5.9
CCC(C(=O)NC(C)(C)C)n1c(-c2cccc(NC(C)=O)c2)nc2ccccc21 (stereo unspecified)	-0.9	/	/	/	/	/
CC(Sc1nnc(CN2CCCC2)n1Cc1ccccc1)C(=O)Nc1ccc(F)cc1Cl (stereo unspecified)	-2.1	/	16.2	-3.6	/	/
Cc1ccc(OCC(=O)Nc2nc(-c3ccccn3)cs2)c(C)c1	0.5	/	-2.3	1.3	42.6	3.5
O=C(Cn1ncc(Cl)c(Cl)c1=O)NCC1CCCCC1	1.3	99.7*	-0.4	1.5	/	-7.9
CCN(CC)CCNC(Cc1ccccc1)c1cccc(OC)c1 (stereo unspecified)	0.6	/	2.7	12.6*	/	/
Oc1ccc(-c2nc3ccccc3s2)c(O)c1	10.8	67.5	-70.5	38.9*	-227.4	-2.0
COc1ccc(CCNC(=O)CC(Cc2ccccc2)C(=O)O)cc1OC (stereo unspecified)	-1.2	-6.9	3.6	2.7	-3.5	-1.8
COc1ccc(-c2sc3cc(OC)c(OC)cc3c2C#CCCO)cc1	-0.1	64.2	-2.3	-3.8	37.2	-0.9
CNc1sc(C(=O)c2ccc(F)cc2)c(N)c1-c1nc2ccccc2s1	11.6	9.5	-1.5	-0.2	-30.2	14.4
CCOc1ccc(C(=O)Nc2cccc(C(=O)O)c2)cc1Cl	0.2	0.8	-39.1	1.5	-86.3	/
CC(=O)N1CCOc2ccc(S(=O)(=O)NC[C@H]3O[C@@H](n4cnc5c(N)ncnc54)[C@H](O)[C@@H]3O)cc21	5.9	/	-7.5	7.2	33.0	/
CC1(C(=O)NS(=O)(=O)C2CC2)CCN(C(=O)CSc2ccccc2)C1 (stereo unspecified)	0.0	/	/	/	/	/
COc1ccc(-c2cc(C(=O)NCc3ccccc3)no2)cc1OC	-0.7	9.1	-7.5	2.0	2.2	0.4
Oc1ccc(-c2nnc(Nc3cccc(O)c3)c3ccccc23)cc1	3.1	-3.4	2.0	13.4*	10.1	-1.9
Cc1cccc(CSc2nc3c(c(-c4cccs4)c2C#N)CN(C)CC3)c1	-0.3	-1.6	-11.5	-5.0	21.9	/
SMILES	MPTP inh	CSC inhib	Gli-Sufu block	GRIN3A LBD mod	Mdm2-MdmX inh	Beta apoptosis
N#Cc1c(-c2ccccc2)nc(SCc2cccc(Cl)c2)[nH]c1=O	6.7	107.4*	1.4	-7.0	0.4	-6.0
COC(=O)[C@@H]1C[C@@]2(O)[C@@H](O)[C@@H](O)[C@@H](O)C[C@H]2N1Cc1ccc(C(F)(F)F)cc1	0.1	0.4	-3.3	1.8	-5.6	-12.3
C#CCOCCOCCOCCNc1nc(N2CCN(C(=O)CCCCCCCCCCNC(=O)[C@H](CCCN=C(N)N)n3cc(C[C@@H](C)CC)nn3)CC2)nc(N2CCN(C(=O)CCCCCCCCCCNC(=O)[C@@H]([C@H](C)CC)n3cc(CCCCCN)nn3)CC2)n1	/	167.9*	/	/	42.6	106.9*
O=C(COC(=O)c1cc(NS(=O)(=O)c2cccs2)ccc1O)Nc1ccc(F)c(F)c1F	-1.0	14.2	3.8	-0.8	-14.7	-3.6
c1ccc(COc2ncnc3c2ncn3CCCNCC2CCCO2)cc1 (stereo unspecified)	2.0	/	5.6	-0.3	/	/
Cc1ccc(-c2csc3nc4c5ccccc5c(NCCCN5CCOCC5)nn4c(=O)c23)cc1	/	34.5	/	/	37.1	-5.4
CCN(CC)c1ccc(C=Nc2ccccc2C)c(O)c1	1.7	-11.4	-7.7	0.8	7.2	-6.5
c1ccc(N2CCN(c3ccccc3)C2c2cccnc2)cc1	0.9	-3.0	1.0	10.2*	8.9	-0.2
O=C(NCCCO)/C(=C/c1ccc(-c2cccc([N+](=O)[O-])c2)o1)NC(=O)c1ccccc1	-1.4	7.2	22.7	-0.9	22.9	0.3
COc1ccc(NC(=O)Nc2ccc3c(c2)C(=O)N([C@H](C)CO)C[C@H](C)[C@@H](CN(C)S(=O)(=O)c2ccc(OC)cc2)O3)cc1	1.3	-12.1	25.8	5.8	17.7	-3.9
COc1ccc(-c2sc3ccccc3c2C#CC2(O)CCCCC2)cc1	1.5	89.0*	-3.0	-2.1	/	-3.6
NN=C1c2ccccc2C(=O)C1C(=O)C(c1ccccc1)c1ccccc1 (stereo unspecified)	12.0	/	7.6	12.5*	/	/
COc1cccc(NC(=O)CN(C)C(=O)CC(NC(=O)c2ccccc2Cl)c2ccccc2)c1 (stereo unspecified)	0.1	/	2.7	-1.6	24.6	-2.3
Cc1ccc(-c2csc(/C=C3\SC(C)C(=O)N3CC(=O)Nc3ccccc3F)n2)cc1 (stereo unspecified)	9.4	18.5	-5.0	5.1	47.4	-2.3
COc1cc(/C=N/NS(=O)(=O)c2ccc3ccccc3c2)ccc1OCCN1CCOCC1	-0.9	/	1.2	15.0*	-11.1	/
CCOC(=O)c1c(C)n(-c2ccc(F)cc2)c2ccc(O)cc12	1.5	-2.3	-2.4	2.3	11.1	/
O=C(NCCc1c[nH]c2ccccc12)C1CCC(Cn2c(=S)[nH]c3ccccc3c2=O)CC1 (stereo unspecified)	19.5	76.4*	8.4	2.8	18.2	11.2
CCNS(=O)(=O)c1ccc(CCC(=O)NCc2ccncc2)cc1	0.3	-3.2	24.2	3.0	-7.2	-1.4
Cc1nc(Cl)cc(N/N=C/c2ccc(O)cc2)n1	2.6	13.4	-1.0	25.8*	16.9	11.4
COc1ccc(-c2oc(=O)c3cc(OC)c(OC)cc3c2C#CC2(O)CCCCC2)cc1	-0.8	5.4	3.4	12.9*	25.5	-5.8

Screening data: PubChem, several laboratories
